Sampled rows, rich in hits. Any-hit rate of the full collection: about 18%.
TGFb inhibitor = inhibitors of TGF-b signaling; HepG2 CAGA-GFP TGF-b/SMAD3 reporter, GFP fluorescence, 18 h; TGF-beta stimulated, 500 pg/mL final; AID 588855; hit rate 1.2% among 410,000; Potency, µM (titrated, usually from 46.1 µM), actives largely listed as inhibitors; note: nearly all actives have a fitted effect of over 65% in size
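GFP signal (ex488/em500-530) from TGF-beta-stimulated HEPG2 CAGA-GFP cells, 500 pg/mL final, 18 h at 37 degrees C in DMEM plus 1% FBS, normalized to unstimulated and DMSO-stimulated controls.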
DT40 TDP1 no CPT = qHTS for Inhibitors of human tyrosyl-DNA phosphodiesterase 1 (TDP1): qHTS in cells in absence of CPT | Potency, µM (highest dose often 46.2 µM), hits mostly inhibitors | DT40 Tdp1-/- hTDP1 cells, no CPT, ATP luminescence, 48 h | hit rate 15% among 420,000; note: nearly all actives have a fitted effect of over 55% in size
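Compound effects on proliferation are scored in DT40 Tdp1-/-;hTDP1 cells in the absence of CPT. ATP levels (CellTiter-Glo luminescence) are recorded after a ≥48 hr, 37 °C incubation.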
HepG2 tox = kills HepG2 cells in TGF-b inhibitor counter-screen | HepG2 CAGA-GFP viability, ATP luminescence, 18 h | Potency, µM (highest dose often 46.1 µM), hits mostly cytotoxic | hit rate 0.76% among 410,000
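HepG2 CAGA-GFP cells (1000/well, DMEM with 1% FBS) received compound, then TGF-beta at 500 pg/mL final, and were incubated 18 hours at 37 degrees C. Viability was read by CellTiter-Glo luminescence. Media-only wells were set as complete cell-killing and DMSO as no toxicity.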
DT40 TDP1 CPT = DT40-hTDP1 cell growth loss with CPT | Potency, µM (top dose mostly 46.2 µM), usual class: inhibitors | AID 686979 | chicken DT40 Tdp1-/-;hTDP1 cells + 20 nM CPT, ATP luminescence, 48 h | hit rate 12% among 420,000; note: nearly all actives have a fitted effect of over 55% in size
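Chicken DT40 Tdp1-/- cells stably complemented with human TDP1 were seeded at 400 cells/well in medium containing 20 nM camptothecin, exposed to pin-transferred compounds, and grown at 37 °C for at least 48 hr. Viability was read as ATP luminescence.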
IL-1B inflam inh = inflammasome signaling inhibition, IL-1 beta readout; hit rate 4.7% among 360,000; THP-1 LPS/ATP IL-1B secretion, AlphaLISA, 16 h; stronger effect = lower value; AID 743279; activity change, % at 57.5 µM; in the data active = activity change below about -50%; inconclusive = mostly about -30% to -49%
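Secreted IL-1B measured by AlphaLISA bead assay after 16 h compound exposure of THP-1 cells; compounds (final up to 57.5 uM) added 1 h before LPS (250 ng/mL) and ATP (1.25 mM) stimulation; lower signal means less secretion.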
TDP1 inh = blocks human tyrosyl-DNA phosphodiesterase 1; hit rate 0.28% among 350,000; Potency, µM (top dose mostly 130 µM), actives largely listed as inhibitors; recombinant TDP1, AlphaScreen DNA substrate cleavage; Q9NUW8; AID 485290; note: nearly all actives have a fitted effect of over 40% in size
Target sequence (Q9NUW8 whole entry, looked up): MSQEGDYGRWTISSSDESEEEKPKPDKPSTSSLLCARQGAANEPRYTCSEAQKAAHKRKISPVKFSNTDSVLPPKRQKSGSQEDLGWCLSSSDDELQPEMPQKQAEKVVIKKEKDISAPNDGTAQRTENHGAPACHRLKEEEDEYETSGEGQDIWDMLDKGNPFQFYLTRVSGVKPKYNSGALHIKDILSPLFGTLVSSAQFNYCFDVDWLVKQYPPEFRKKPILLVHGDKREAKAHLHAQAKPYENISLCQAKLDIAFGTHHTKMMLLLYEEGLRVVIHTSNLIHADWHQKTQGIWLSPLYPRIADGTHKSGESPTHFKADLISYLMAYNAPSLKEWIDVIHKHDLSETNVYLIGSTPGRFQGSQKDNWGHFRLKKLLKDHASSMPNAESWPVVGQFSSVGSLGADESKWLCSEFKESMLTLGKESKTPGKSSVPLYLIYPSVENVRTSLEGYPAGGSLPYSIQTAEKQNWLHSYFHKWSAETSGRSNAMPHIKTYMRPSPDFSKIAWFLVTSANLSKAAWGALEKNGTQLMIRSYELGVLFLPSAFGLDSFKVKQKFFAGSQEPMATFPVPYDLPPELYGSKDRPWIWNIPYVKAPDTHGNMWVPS
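Here, a 5' biotin and 3' phosphotyrosine-FITC DNA oligonucleotide reports Tdp1 activity: intact substrate bridges AlphaScreen beads, while cleavage leaves a 3' phosphate and drops signal. All incubations at room temperature.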
Hits are given with their value; i = inactive; ? = inconclusive; nt = no result shown; [ ] = dose if it differs, or a comment. Unless noted, calls come from the whole dose curve; as a rule, active = well fitted curve in the direction sought with a large enough effect; inconclusive = small, poorly fitted or top-dose-only effect, or another doubt; inactive = no such curve, though single readings can be large; an effect the other way counts as inactive or inconclusive.

SMILES	TGFb inhibitor	DT40 TDP1 no CPT	HepG2 tox	DT40 TDP1 CPT	IL-1B inflam inh	TDP1 inh
COc1cc(OC)cc(C(=O)Nc2sc3c(c2C(N)=O)CCC3)c1	i	?	i	i	?	i
CCCCOC(=O)c1ccc(Nc2ncnc3[nH]ncc23)cc1	i	?	i	?	nt	i
Cn1ccnc1C(O)c1cccc(OCc2ccccc2)c1 (configuration not stated)	i	i	i	i	i	i
COc1ccc(NS(=O)(=O)c2cccc(C(=O)OCC(=O)N3CCN(c4ccc(OC)cc4)CC3)c2)cc1	?	13µM	i	13µM	i	nt
CC(=O)Nc1ccc(C=NNC(=O)c2ccc(NS(=O)(=O)c3cccs3)cc2)cc1	i	i	i	i	i	i
CC(=O)c1cccc(NC(=O)c2cccc(S(=O)(=O)N3CCOCC3)c2)c1	i	i	i	i	i	i[0.0935 µM]
COc1ccc(CN2CCN(Cc3ccccc3C(F)(F)F)CC2)c(OC)c1	?	16.4µM	i	?	i	nt
CCCOc1ccc(C(=O)Nc2ccc(S(=O)(=O)N3C[C@@H]4C[C@@H](C3)c3cccc(=O)n3C4)cc2)cc1	?	13µM	i	?	i	i
O=C(CN1CCN(Cc2cccc3ccccc23)CC1)NCCc1ccccc1	i	?	i	i	i	nt
CCOC(=O)/C(C#N)=C/c1ccc(-c2ccc(C)cc2)o1	i	?	i	?	nt	i[12.3 µM]
CCOC(=O)c1c(C)[nH]c(C)c1S(=O)(=O)N1CCC(C(=O)NCc2ccc(F)cc2)CC1	i	i	i	i	nt	i
Cc1c(C(=O)c2ccccc2)c2ccccn2c1CCC#N	i	i	i	i	i	i
CC(C)(C)C1CCc2nc(NC(=O)COc3ccccc3[N+](=O)[O-])sc2C1 (configuration not stated)	i	?	i	16µM	nt	i
COc1ccccc1CN1Cc2cccc3c2[C@@H](CC1=O)[C@H](O)[C@H](O)C3	?	i	i	i	i	i
CCOc1ccccc1Nc1ncnc2c1c(-c1ccccc1)cn2-c1ccc(OC)cc1	i	?	i	?	nt	i
Cc1cccc(Cn2cc(C(=O)Nc3cc(F)ccc3F)ccc2=O)c1	i	16µM	i	?	nt	i
COc1cc2nc(SCc3ccc(Cl)cc3Cl)n(Cc3cccs3)c(=N)c2cc1OC	i	?	i	?	?	i
COCCC(=O)N1CCC(Oc2ccc(C(=O)NC(C)CCn3cccn3)cc2)CC1 (configuration not stated)	i	i	i	i	i	i
COc1cc2cc(CN(C(=O)Nc3ccccc3)C3CCCC3)c(=O)[nH]c2cc1OC	i	i	i	i	?	i
CCN(C(=O)c1cc(S(=O)(=O)N2CCCC2)cn1C)c1ccc(OC)cc1	i	i	i	i	nt	i
COc1ccc(CC(=O)Nc2ccc3c(c2)OC2(CCCC2)O3)c(OC)c1	i	?	i	?	i	nt
O=C(CCc1cn(Cc2ccccc2Cl)c2ccccc12)NC1CCCCC1	?	16µM	i	?	nt	i
COc1ccccc1CNc1nc(NCc2ccccc2)nc2ccsc12	18µM	15µM	i	23µM	-100	nt
CCN(CC)c1nc2cc(OC)ccc2cc1C#N	i	16µM	i	21µM	i	?
Cc1ccc(NS(=O)(=O)c2ccc(C(=O)NCc3ccc(S(N)(=O)=O)cc3)cc2)cc1	i	?	i	?	i	i
SMILES	TGFb inhibitor	DT40 TDP1 no CPT	HepG2 tox	DT40 TDP1 CPT	IL-1B inflam inh	TDP1 inh
CC(C)(C)OC(=O)Cc1nnc(C(C(=O)OCc2ccccc2)c2ccccc2)s1 (configuration not stated)	nt	nt	nt	nt	nt	i
Cc1cc(C)c2oc(C(=O)Nc3sc4c(c3C(=O)NCc3ccco3)CCC4)cc(=O)c2c1	i	i	i	i	nt	i
Oc1cccc(/C=N/Nc2cccc3cccnc23)c1	i	?	i	?	-75	i
CC(C)CC1C(=O)N(Cc2cn(Cc3ccco3)nn2)CCS(=O)(=O)N1Cc1ccc(-c2ccc(Cl)cc2)cc1 (configuration not stated)	?	13µM	i	18µM	-53	nt
COc1ccccc1C(=O)NNC(=O)C(=O)NC1CCCCC1	i	?	i	21µM	i	i
CC1CCCC(C)N1C(=O)c1cc(-c2ccc3c(c2)OCO3)on1 (configuration not stated)	i	25.9µM	i	?	i	i
Cc1ccc(CS(=O)(=O)c2ccc(C(=O)N3CCN(c4ccccn4)CC3)cc2[N+](=O)[O-])cc1	?	26µM	i	9.2µM	?	i
COc1ccccc1NC(=O)C1=C(C)Nc2c(C(=O)Nc3ccc(F)cc3)cnn2C1c1cccc([N+](=O)[O-])c1 (configuration not stated)	i	23µM	i	?	nt	i
O=c1oc2cc(O)ccc2c2ccccc12	i	i	i	i	i	i
Nc1sc(Cc2ccccc2)cc1C(=O)NC1CCCCC1	nt	14.6µM	nt	?	i	nt
CC(=O)c1cc(C#N)c(N2CCCC2)nc1C	i	i	i	i	i	i
CN1CCCCCC1C(=O)NCC1Cc2cc(-c3cnccn3)ccc2O1 (configuration not stated)	nt	?	nt	i	nt	nt
NS(=O)(=O)c1ccc(CNC(=O)Cc2ccsc2)cc1	i	i	i	i	i	nt
CC(/C=C/C=C/c1ccccc1)=N/NC(=O)C(O)c1ccccc1 (configuration not stated)	i	18µM	i	i	i	nt
NS(=O)(=O)c1ccc(CNC(=O)CCCSc2ccccc2)cc1	i	?	i	i	i	i
COc1cc(/C=C2\SC(=O)NC2=O)ccc1Oc1ccc([N+](=O)[O-])cc1[N+](=O)[O-]	?	16.4µM	i	18.4µM	i	i
CC1CCCC(N2CCN(C(=O)c3ccc([N+](=O)[O-])cc3)CC2)C1 (configuration not stated)	i	i	i	i	?	i
CN1C(=O)C(O)(C2COC(C)(C)CC2=O)c2ccccc21 (configuration not stated)	i	9.2µM	i	15µM	i	i
CCC(=O)NC(c1cccs1)c1cc([N+](=O)[O-])c2cccnc2c1O (configuration not stated)	?	?	i	21µM	i	i
O=C(Nc1ccc(C(=O)N2CCCc3ccccc32)cc1)c1cccs1	i	?	i	i	-80.2	nt
CCOCCn1c(C)c(C(=O)OCC)c2cc(O)c3ccccc3c21	i	?	i	?	i	i
Clc1ccc(SCCOCCN2CCOCC2)cc1	i	?	i	i	i	i
